Rows were chosen to be rich in hits. Some 2.3% of all compounds tested hit in one or more screens of this group.
GLP-1R agonist – agonists of human GLP-1 receptor; 380,000 tested, 0.007% active; HEK293 GLP-1R CRE-luciferase, luminescence, 4-6 h; cells express a hypersensitive GLP-1R form; P43220; AID 624172; Potency, µM (top dose mostly 45.6 µM), inactives show at the top dose activation, hits mostly activators; note: % of control where 0% means no effect
GLS inh – inhibitors of human glutaminase (GLS). O94925. 410,000 tested, 0.21% active. Potency, µM (top dose mostly 45.5 µM), without a hit: top-dose activity change, negative = inhibition, most hits filed as inhibitors. GLS enzymatic activity, qHTS titration; note: % is set by controls: 0 for no effect and ±100 for the full control effect
Target sequence (O94925 whole entry, looked up): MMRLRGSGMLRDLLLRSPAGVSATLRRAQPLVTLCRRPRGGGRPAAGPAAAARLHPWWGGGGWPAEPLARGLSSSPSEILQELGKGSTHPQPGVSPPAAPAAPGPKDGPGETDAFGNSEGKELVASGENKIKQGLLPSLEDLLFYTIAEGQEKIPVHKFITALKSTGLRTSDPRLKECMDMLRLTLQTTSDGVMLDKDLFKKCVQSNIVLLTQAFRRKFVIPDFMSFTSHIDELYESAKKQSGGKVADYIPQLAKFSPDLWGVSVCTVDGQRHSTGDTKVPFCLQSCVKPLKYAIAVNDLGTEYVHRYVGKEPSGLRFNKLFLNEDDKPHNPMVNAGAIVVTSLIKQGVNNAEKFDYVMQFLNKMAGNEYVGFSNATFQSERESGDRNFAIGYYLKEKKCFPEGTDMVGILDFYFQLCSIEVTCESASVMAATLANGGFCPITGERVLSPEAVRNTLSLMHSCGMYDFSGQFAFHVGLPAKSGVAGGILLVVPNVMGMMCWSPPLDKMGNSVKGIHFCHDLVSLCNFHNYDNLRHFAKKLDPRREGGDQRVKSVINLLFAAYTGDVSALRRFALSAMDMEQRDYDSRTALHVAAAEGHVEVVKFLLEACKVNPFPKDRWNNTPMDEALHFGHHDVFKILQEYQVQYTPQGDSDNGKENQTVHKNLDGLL
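Assay buffer: 45 mM KH2PO4 pH 8.2, 0.02% Tween-20. hKGA acts on L-glutamine (1 mM solution added); product glutamate is reported by an oxidase/peroxidase Amplex Red coupling, with fluorescence taken at baseline and 30 min.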
PTHR1 ag – agonists of human PTHR1 parathyroid hormone receptor | HEK293 GP2 PTHR1 cells, GloSensor cAMP luminescence, 1 h | 410,000 tested, 0.075% active | Q03431 | Potency, µM (top dose mostly 115 µM), for inactives: at the highest dose activation, usual class: activators; note: nearly all actives have a fitted effect of over 55% in size
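HEK-293-derived GP2 cells expressing PTHR1 and a GloSensor cAMP reporter, 3,000/well, plated overnight, given luciferin plus IBMX (each 0.5 mM as added) for 1 h at 37 °C, then compound for 1 h at 37 °C. Luminescence was read after 15 min at room temperature.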
Glioma ERSR ind – ER stress response induction in glioma | U87-MG GRP78 promoter luciferase reporter, 16 h | 420,000 tested, 0.02% active | Potency, µM, for the others: at the highest dose activation, most hits filed as activators | AID 602332; note: series mostly up to about 76 µM; % of control where 0% means no effect; nearly all actives have a fitted effect of over 35% in size
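Stably transfected U87-MG glioma cells carrying a GRP78-based luciferase sensor; 16 h compound incubation. Luminescence end-point read 10 min after Bright-Glo addition at room temperature.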
GLP1R inv ag – inverse agonists of human GLP-1 receptor | HEK293 GLP-1R CRE-luciferase, luminescence, 24 h; GLP-1R form is constitutively active | 410,000 tested, 1.6% active | P43220 | Potency, µM (highest dose often 38.3 µM), without a hit: at the top dose activity change, negative = inhibition, most hits filed as inhibitors | AID 624417; note: % is set by controls: 0 for no effect and ±100 for the full control effect; nearly all actives have a fitted effect of over 55% in size
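Stable HEK293 clone (constitutively active GLP-1R + cAMP-response luciferase); 200 cells/uL plated, 12 h pre-culture, compound 24 hr, 37 deg C/5% CO2; detection reagent 12 min RT; luminescence.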
ALOX12 inh – ALOX12 (human) lipoxygenase inhibition; Potency, µM (highest dose often 108 µM), for the others: top-dose activity change, negative = inhibition, hits mostly inhibitors; purified 12hLO, xylenol orange hydroperoxide absorbance; 580,000 tested, 1.1% active; AID 1671190; note: % is set by controls: 0 for no effect and ±100 for the full control effect
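Purified human 12hLO (150 nM final) in 25 mM Hepes, 0.01% Triton X-100, pH 7.0 was preincubated 15 min at room temperature with compound. Then 40 uM arachidonic acid was added, 30 min. Hydroperoxide was read by Fe-XO absorbance ratio 573/405 nm.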
* = called active by the depositor; [ ] = remark or other dose. Calls come from the whole dose curve; as a rule, active = well fitted curve in the direction sought with a large enough effect; inconclusive = small, poorly fitted or top-dose-only effect, or another doubt; inactive = no such curve, though single readings can be large; an effect the other way counts as inactive or inconclusive. Potency is the fitted concentration of half-maximal effect.

What do the screens show for `Cc1cc(C)c2cc(CN(CCN(C)C)C(=O)Nc3ccccc3Cl)c(=O)[nH]c2c1`?
GLP-1R agonist: -2%; GLS inh: 2%; PTHR1 ag: inactive; Glioma ERSR ind: -3%; GLP1R inv ag: 10µM*; ALOX12 inh: -3%

What do the screens show for `FC(F)(F)c1ccc2c(c1)nc(-c1ccc(Cl)cc1)c1nccn12`?
ALOX12 inh: -10%

Results for COc1ccccc1-c1cc2c(nc1-c1ccccc1)nc(C(=O)NCCN(C)C)n2C ?
ALOX12 inh: -3%[176 µM]

What do the screens show for `COc1ccc(S(=O)(=O)N2CCCCCC2)cc1C(=O)N(C)Cc1ccc(C(C)(C)C)cc1`?
GLP-1R agonist: 8%; GLS inh: 6%; PTHR1 ag: -21%; Glioma ERSR ind: -8%; GLP1R inv ag: 5.6µM*; ALOX12 inh: -5%

How did COc1ccc(-c2noc(CNS(=O)(=O)c3ccc(NC(C)=O)cc3)n2)cc1 do in these assays?
GLP-1R agonist: -4%; GLS inh: 4%; PTHR1 ag: 26%; Glioma ERSR ind: -2%; GLP1R inv ag: 13%; ALOX12 inh: 4%

Results for Cc1cc(C)cc(NC(=O)C2CCCN(C(=O)c3cnn(-c4ccccc4)c3-n3cccc3)C2)c1 (stereo unspecified) ?
GLS inh: -2%; PTHR1 ag: -19%; Glioma ERSR ind: -2%; GLP1R inv ag: 10µM*; ALOX12 inh: inconclusive

How did c1ccc(CNc2nc(CN3CCOCC3)nc3scc(-c4ccccc4)c23)cc1 do in these assays?
GLP-1R agonist: 8%; GLS inh: -8%; PTHR1 ag: 30%; Glioma ERSR ind: -2%; GLP1R inv ag: 0%; ALOX12 inh: 5%

What do the screens show for `COc1c(C)cc(Br)cc1C(=O)Nc1ccc2oc(-c3cccnc3)nc2c1`?
ALOX12 inh: 59%

Results for COc1ccccc1CCNC(=O)c1cc(C2CC2)nc2c1cnn2C(C)C ?
GLP-1R agonist: 29%; GLS inh: -5%; PTHR1 ag: -8%; Glioma ERSR ind: -2%; GLP1R inv ag: 10µM*; ALOX12 inh: inconclusive

How did CC(C)c1ccc(OCC(O)CN2CCN(c3ccccc3)CC2)cc1 (stereo unspecified) do in these assays?
GLP-1R agonist: 8%; GLS inh: 59%; PTHR1 ag: -9%; Glioma ERSR ind: -5%; GLP1R inv ag: 10µM*; ALOX12 inh: inconclusive

What do the screens show for `CCOC(=O)c1cnc(N2CCN(c3ccccc3)CC2)c2ccccc12`?
ALOX12 inh: -3%

What do the screens show for `CC1=C/C(=C\c2ccc(Br)o2)C(=O)O1`?
GLP-1R agonist: -6%; GLS inh: 11µM*; PTHR1 ag: inactive; Glioma ERSR ind: -4%; GLP1R inv ag: 16%; ALOX12 inh: -17%

How did CCN(CC)c1ccc(/C=N/NC(=O)OC)c(O)c1 do in these assays?
GLP-1R agonist: 6%; GLS inh: 49%; PTHR1 ag: -3%; Glioma ERSR ind: 4%; GLP1R inv ag: 29%; ALOX12 inh: 64%

Results for O=C(CCCl)Nc1ccc2c(c1)CCC2 ?
ALOX12 inh: 11%

Results for CN(C)CCNC(C(=O)Nc1cc(Cl)cc(Cl)c1)c1ccccc1 (stereo unspecified) ?
GLP-1R agonist: 6%; GLS inh: -9%; PTHR1 ag: inactive; Glioma ERSR ind: -5%; GLP1R inv ag: inconclusive; ALOX12 inh: 5%

What do the screens show for `COc1ccccc1OCC(=O)Nc1ncc(C)s1`?
GLP-1R agonist: 6%; GLS inh: -5%; PTHR1 ag: -32%; Glioma ERSR ind: -8%; GLP1R inv ag: -23%; ALOX12 inh: inconclusive

What do the screens show for `COc1ccc(C(=O)N2CCC3(CC2)NC(=O)N(Cc2ccccc2)C3=O)cc1`?
ALOX12 inh: 17%

Results for CC(NC(=O)C1CCN(CCOc2ccc(Cl)cc2)CC1)c1cccc2ccccc12 (stereo unspecified) ?
GLP-1R agonist: -6%; GLS inh: 9%; PTHR1 ag: inconclusive; Glioma ERSR ind: -6%; GLP1R inv ag: inconclusive; ALOX12 inh: 22µM*

How did ClCCn1c(CCl)nc2ccc(Cl)cc21 do in these assays?
GLP-1R agonist: 3%; GLS inh: 3%; PTHR1 ag: inactive; Glioma ERSR ind: -5%; GLP1R inv ag: -22%; ALOX12 inh: 10µM*

How did O=C(Nc1ccncc1)C1CCCN(S(=O)(=O)c2cccc3cccnc23)C1 (stereo unspecified) do in these assays?
GLP-1R agonist: 8%; GLS inh: -1%; PTHR1 ag: -15%; Glioma ERSR ind: 3%; GLP1R inv ag: 1.8µM*; ALOX12 inh: 422%

What do the screens show for `CN1C(=O)N(C)C2(CCN(CCOc3ccc(F)cc3)C2)C1=O` (stereo unspecified)?
ALOX12 inh: 50µM*

How did O=c1c(-c2ccc([N+](=O)[O-])cc2)coc2c(O)c(O)ccc12 do in these assays?
GLP-1R agonist: 28%; GLS inh: 48%; PTHR1 ag: inactive; Glioma ERSR ind: 1%; GLP1R inv ag: 19%; ALOX12 inh: 6.3µM*

What do the screens show for `CCOc1ccc2c(c1)cc(C(=O)Nc1ccc(OC)cc1)n2C`?
ALOX12 inh: 2%

How did CCN1C(=O)[C@H]2[C@@H](c3ccc(-c4ccc(F)cc4)c(OC)c3)N[C@@](C)(C(=O)OC)[C@H]2C1=O do in these assays?
GLP-1R agonist: 5%; GLS inh: -5%; PTHR1 ag: -27%; Glioma ERSR ind: -3%; GLP1R inv ag: 6%; ALOX12 inh: 11µM*

Results for COC(=O)C1C(=O)C2=C(CC1C)NC(C)=C(C(=O)OC1CCCCC1)C2c1ccc(N(C)C)cc1 (stereo unspecified) ?
GLP-1R agonist: 0%; GLS inh: -3%; PTHR1 ag: -5%; Glioma ERSR ind: -2%; GLP1R inv ag: 10µM*; ALOX12 inh: 0%

How did CCCOC(=O)c1ccc(Oc2cn[nH]c2-c2ccc(OCC)cc2O)cc1 do in these assays?
GLP-1R agonist: -26%; GLS inh: 2%; PTHR1 ag: -10%[57.5 µM]; Glioma ERSR ind: -19%; GLP1R inv ag: 10µM*; ALOX12 inh: 46%

What do the screens show for `CCc1ccc(NC(=O)C(C)Oc2nnc(-c3cccs3)c(-c3cccs3)n2)cc1` (stereo unspecified)?
GLP-1R agonist: 0%; GLS inh: -4%; PTHR1 ag: -3%[57.5 µM]; Glioma ERSR ind: 10%; GLP1R inv ag: 10µM*; ALOX12 inh: 132%
